Source: PubChem BioAssay (NCI)
This is part of a sample that, as a whole, favours compounds with a hit. Of some 83,000 tested, about 20% had one in any assay.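 Results are percent growth after 48 hours of single-concentration exposure. 100 means growth as in untreated cells, lower positive values show inhibition; negative values down to -100 show cell death.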 Calls of active or inactive are those of the source. The calls were made as follows: active = growth percent below 10; inactive = the rest.

Tests used:
Assay in all cases: NCI-60 one-dose screen, 48 h (100 = growth as untreated, 0 = no growth, -100 = all killed)
Conditions in all cases: 10 µM unless noted
HCT-15 colon = test system: HCT-15 colon
HT29 colon = test system: HT29 colon
SNB-75 CNS = test system: SNB-75 CNS
SNB-19 CNS = test system: SNB-19 CNS
U251 CNS = test system: U251 CNS
PC-3 prostate = test system: PC-3 prostate
SK-MEL-5 melanoma = test system: SK-MEL-5 melanoma
UACC-62 melanoma = test system: UACC-62 melanoma
LOX IMVI melanoma = test system: LOX IMVI melanoma
SK-MEL-28 melanoma = test system: SK-MEL-28 melanoma

Measured: growth

O=C1C=CC2(NN=C(c3ccccc3)N2c2cccc(Cl)c2)C(Cl)=C1 (stereo not given)
inactive: HCT-15 colon 79.6% | HT29 colon 87.8% | SNB-75 CNS 82% | SNB-19 CNS 94.3% | U251 CNS 84.6% | PC-3 prostate 58.3% | SK-MEL-5 melanoma 91.8% | UACC-62 melanoma 44.3% | LOX IMVI melanoma 71.2% | SK-MEL-28 melanoma 111%

CCN1CCN(Cc2ccc(NC(=O)Nc3nc(-c4cc(OC)c(OC)c(OC)c4)cs3)cc2C(F)(F)F)CC1
inactive: SNB-75 CNS 24.2% | SNB-19 CNS 33.7% | U251 CNS 15.3%
active: HCT-15 colon -12.6% | HT29 colon 0.541% | PC-3 prostate 6.09% | SK-MEL-5 melanoma -95.3% | UACC-62 melanoma -68.4% | LOX IMVI melanoma -82.7% | SK-MEL-28 melanoma -51.3%

O=S1(=O)OC(c2cc(Cl)c(O)c(Br)c2)(c2cc(Cl)c(O)c(Br)c2)c2ccccc21
inactive: HCT-15 colon 105% | HT29 colon 102% | SNB-75 CNS 83.4% | SNB-19 CNS 102% | U251 CNS 101% | PC-3 prostate 84.3% | SK-MEL-5 melanoma 107% | UACC-62 melanoma 97.1% | LOX IMVI melanoma 96.5% | SK-MEL-28 melanoma 118%

NC[C@@](O)(c1ccc(Cl)cc1)c1ccc(-c2cn[nH]c2)cc1
active: HCT-15 colon 9.55% | HT29 colon 1.46% | SNB-75 CNS -6.12% | UACC-62 melanoma -2.01% | LOX IMVI melanoma 7.1% | SK-MEL-28 melanoma 3.21%
inactive: SNB-19 CNS 30.6% | U251 CNS 19.1% | PC-3 prostate 40.1% | SK-MEL-5 melanoma 39.3%

Cc1c(CN2CCN(C(=O)[C@H](C)O)CC2)sc2c(N3CCOCC3)nc(-c3cnc(N)nc3)nc12
active: HCT-15 colon 2.93% | HT29 colon -13% | SNB-75 CNS -47.4% | SNB-19 CNS 3.17% | U251 CNS 6.95% | PC-3 prostate 8.68% | SK-MEL-5 melanoma -36.3% | UACC-62 melanoma -62.6% | LOX IMVI melanoma 0.99% | SK-MEL-28 melanoma -30%

O=C(Cc1ccccc1)Nc1nnc(NC2CCN(c3nnc(NC(=O)Cc4ccccc4)s3)CC2)s1
inactive: HCT-15 colon 99.4% | HT29 colon 94.4% | SNB-75 CNS 106% | SNB-19 CNS 107% | U251 CNS 90.8% | PC-3 prostate 87.1% | SK-MEL-5 melanoma 98.7% | UACC-62 melanoma 89% | LOX IMVI melanoma 69.2% | SK-MEL-28 melanoma 107%

Cn1cnc2c(F)c(Nc3ccc(Br)cc3Cl)c(C(=O)NOCCO)cc21
inactive: HCT-15 colon 70% | SNB-75 CNS 71.6% | SNB-19 CNS 52.3% | U251 CNS 46.2% | PC-3 prostate 90.7% | SK-MEL-5 melanoma 38.2% | LOX IMVI melanoma 27.6%
active: HT29 colon 7.16% | UACC-62 melanoma -26.6% | SK-MEL-28 melanoma -5.61%

CC(C)OP(=O)(CCC(=O)c1c[nH]c2ccccc12)OC(C)C
inactive: HCT-15 colon 104% | HT29 colon 97.2% | SNB-75 CNS 82.6% | SNB-19 CNS 104% | U251 CNS 90.1% | PC-3 prostate 73.2% | SK-MEL-5 melanoma 110% | UACC-62 melanoma 97% | LOX IMVI melanoma 96.2% | SK-MEL-28 melanoma 121%

CNC(=O)c1ccccc1Nc1nc(Nc2ccc3c(c2OC)CCC[C@H](N2CCN(CCO)CC2)C3)ncc1Cl
active: HCT-15 colon 0.498% | HT29 colon -44.3% | SNB-75 CNS -5.43% | U251 CNS -19.4% | SK-MEL-5 melanoma -92.4% | UACC-62 melanoma -45% | LOX IMVI melanoma -89.6% | SK-MEL-28 melanoma -77.1%
inactive: SNB-19 CNS 18.8% | PC-3 prostate 22.9%

CCN1CCN(Cc2ccc(Cc3ncc(F)c(-c4cc(F)c5nc(C)n(C(C)C)c5c4)n3)nc2)CC1
inactive: HCT-15 colon 32.9% | HT29 colon 13.2% | SNB-75 CNS 21.2% | SNB-19 CNS 47.8% | U251 CNS 45.7% | PC-3 prostate 38.7% | SK-MEL-5 melanoma 34.2% | UACC-62 melanoma 69.1% | SK-MEL-28 melanoma 64.4%
active: LOX IMVI melanoma -80.4%

COc1cc(-c2nc(C(=O)Nc3ccc(C)cc3)nn2-c2ccc(F)c(F)c2)cc(OC)c1OC
inactive: HCT-15 colon 94.7% | HT29 colon 75.5% | SNB-75 CNS 84.9% | SNB-19 CNS 104% | U251 CNS 100% | PC-3 prostate 96.7% | SK-MEL-5 melanoma 95.8% | UACC-62 melanoma 105% | LOX IMVI melanoma 99% | SK-MEL-28 melanoma 108%

COC(=O)c1[nH]cnc1/N=N/N(C)CCO
inactive: HCT-15 colon 109% | HT29 colon 108% | SNB-75 CNS 79% | SNB-19 CNS 103% | U251 CNS 104% | PC-3 prostate 109% | SK-MEL-5 melanoma 102% | UACC-62 melanoma 101% | LOX IMVI melanoma 101% | SK-MEL-28 melanoma 117%

Cc1cc(Nc2nc(N[C@@H](C)c3ncc(F)cn3)ncc2Cl)n[nH]1
inactive: HCT-15 colon 58.4% | HT29 colon 39.1% | SNB-75 CNS 88.3% | SNB-19 CNS 80.9% | U251 CNS 52.7% | PC-3 prostate 81.8% | SK-MEL-5 melanoma 95.9% | UACC-62 melanoma 65% | LOX IMVI melanoma 37.9% | SK-MEL-28 melanoma 87.8%

COc1ccc(Cl)c(Nc2nc3ccccc3nc2NS(=O)(=O)c2cccc(NC(=O)C(C)(C)N)c2)c1
active: SNB-75 CNS -20.2%
inactive: HCT-15 colon 44.9% | HT29 colon 27.7% | SNB-19 CNS 63.9% | U251 CNS 35% | PC-3 prostate 22.3% | SK-MEL-5 melanoma 57.1% | UACC-62 melanoma 36.5% | LOX IMVI melanoma 25.8% | SK-MEL-28 melanoma 53.1%

CO/C=C/C(=O)c1cc2cnc3c(=N)cc(NC(=O)C(C)C)c([nH]1)c23
active: HCT-15 colon -26.8% | HT29 colon -21.5% | SNB-75 CNS -11.8% | SNB-19 CNS -29.8% | U251 CNS -74.3% | PC-3 prostate -21.6% | SK-MEL-5 melanoma -96.9% | UACC-62 melanoma -53.8% | LOX IMVI melanoma -73.9% | SK-MEL-28 melanoma -44.8%

C[C@H]1Oc2cc(cnc2N)-c2c(nn(C)c2C#N)CN(C)C(=O)c2ccc(F)cc21
inactive: HCT-15 colon 96.7% | HT29 colon 33% | SNB-75 CNS 83.8% | SNB-19 CNS 110% | U251 CNS 96.6% | PC-3 prostate 81.7% | SK-MEL-5 melanoma 99.3% | UACC-62 melanoma 70.9% | LOX IMVI melanoma 74.2% | SK-MEL-28 melanoma 87.4%

CCCC(=O)OCC1OC(n2cnc3c(=S)nc(N)[nH]c32)C(OC(=O)CCC)C1OC(=O)CCC (stereo not given)
inactive: HCT-15 colon 50.2% | HT29 colon 30.2% | SNB-75 CNS 34.8% | SNB-19 CNS 89.3% | U251 CNS 68.2% | PC-3 prostate 76.1% | SK-MEL-5 melanoma 42.8% | LOX IMVI melanoma 12% | SK-MEL-28 melanoma 75.8%
active: UACC-62 melanoma 8.36%

CN1CC[C@H](c2c(O)cc(O)c3c(=O)cc(-c4ccccc4Cl)oc23)[C@H](O)C1
inactive: SNB-19 CNS 10.1%
active: HCT-15 colon 4.15% | HT29 colon -19.8% | SNB-75 CNS -59.7% | U251 CNS 5.78% | PC-3 prostate -4.62% | SK-MEL-5 melanoma -19% | UACC-62 melanoma -49.6% | LOX IMVI melanoma 4.81% | SK-MEL-28 melanoma -29.4%

FC(F)(F)c1ccc(CNc2ccc(Cc3c[nH]c4ncc(Cl)cc34)cn2)cn1
active: HT29 colon 2.92% | SNB-75 CNS 9.21% | SK-MEL-5 melanoma -59.8% | UACC-62 melanoma 6.74%
inactive: HCT-15 colon 19.9% | SNB-19 CNS 37% | U251 CNS 18.2% | PC-3 prostate 18.3% | LOX IMVI melanoma 15.2% | SK-MEL-28 melanoma 17.8%

CC(C)Nc1cc(-c2c[nH]c(C(=O)N[C@H](CO)c3cccc(Cl)c3)c2)c(Cl)cn1
inactive: HCT-15 colon 25.1% | SNB-75 CNS 51.8% | SNB-19 CNS 51.3% | U251 CNS 28% | PC-3 prostate 34.9% | UACC-62 melanoma 11.7% | LOX IMVI melanoma 14%
active: HT29 colon 1.57% | SK-MEL-5 melanoma -7.93% | SK-MEL-28 melanoma 5.19%

COc1cc2ncnc(Nc3ccc(F)c(Cl)c3)c2cc1NC(=O)/C=C/CN1CCCCC1
active: HCT-15 colon -49.7% | HT29 colon -63.4% | SNB-75 CNS -97.8% | SNB-19 CNS -47.5% | U251 CNS -77.1% | PC-3 prostate -58.3% | SK-MEL-5 melanoma -99.8% | UACC-62 melanoma -84.3% | LOX IMVI melanoma -90.2% | SK-MEL-28 melanoma -85.5%

Cn1cc(-c2ccc(F)c(C(F)(F)F)c2)nc1C1CCN(c2ncnc3[nH]ncc23)CC1
active: SNB-75 CNS -15%
inactive: HCT-15 colon 70% | HT29 colon 60.8% | SNB-19 CNS 52.5% | U251 CNS 48% | PC-3 prostate 71% | SK-MEL-5 melanoma 95.1% | UACC-62 melanoma 75.7% | LOX IMVI melanoma 69.4% | SK-MEL-28 melanoma 86.2%

COc1cc(N2CCC(N(C)C)CC2)ccc1Nc1ncc(Cl)c(Nc2ccccc2P(C)(C)=O)n1
inactive: SNB-19 CNS 14.9% | PC-3 prostate 26% | SK-MEL-5 melanoma 16.5% | UACC-62 melanoma 16% | SK-MEL-28 melanoma 49.4%
active: HCT-15 colon 7.34% | HT29 colon -4.74% | SNB-75 CNS -82.5% | U251 CNS 5.24% | LOX IMVI melanoma -60.3%

CN(C)C1CCN(C(=O)c2ccc(NC(=O)Nc3ccc(-c4nc(N5CCOCC5)nc(N5CCOCC5)n4)cc3)cc2)CC1
active: HT29 colon -2.55% [2.5 µM] | SNB-75 CNS -51.7% [2.5 µM] | SNB-19 CNS 1.85% [2.5 µM] | U251 CNS -10.5% [2.5 µM] | PC-3 prostate 3.75% [2.5 µM] | SK-MEL-5 melanoma -39.1% [2.5 µM] | UACC-62 melanoma -58.9% [2.5 µM] | LOX IMVI melanoma 0.487% [2.5 µM] | SK-MEL-28 melanoma -27.6% [2.5 µM]
inactive: HCT-15 colon 74.1% [2.5 µM]

C[C@@H](Oc1cc(-c2cnn(C3CCNCC3)c2)cnc1N)c1c(Cl)ccc(F)c1Cl
active: HCT-15 colon -5.99% | HT29 colon -49.4% | SNB-75 CNS -67.7% | SNB-19 CNS 3.67% | U251 CNS -71.9% | PC-3 prostate -5.54% | SK-MEL-5 melanoma -99.8% | UACC-62 melanoma -83.5% | LOX IMVI melanoma -90.8% | SK-MEL-28 melanoma -84.7%

CCCCCc1ccc(C)cc1OC(=O)CCl
inactive: HCT-15 colon 110% | HT29 colon 100% | SNB-75 CNS 90% | SNB-19 CNS 105% | U251 CNS 101% | PC-3 prostate 88.4% | SK-MEL-5 melanoma 103% | UACC-62 melanoma 113% | LOX IMVI melanoma 106% | SK-MEL-28 melanoma 113%
